Our source for the Potency values is PubChem BioAssay (NCATS).

Results filed as inconclusive are left out. Where a call stands in place of a potency, no number is given. Calls of active or inactive are those of the source. Calls follow the shape of the dose curve; as a rule, active = well fitted inhibition curve with a large enough effect; inconclusive = small, poorly fitted or top-dose-only effect; inactive = flat fitted curve, though single readings scatter.
Potency is read from the fitted curve at half-maximal effect.

The first assay concerns CP252. In words: qHTS profiling for inhibitors of Plasmodium falciparum proliferation (AID 504749). Also: nearly all actives have a fitted effect of over 60% in size. Particulars: P. falciparum in erythrocytes, SYBR Green DNA, 72 h; series mostly up to 28.7 µM. The essentials: (§1)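 P. falciparum-infected erythrocytes (0.3% parasitemia, 2.5% hematocrit final) were exposed to compounds for 72 h at 37 C in 5% CO2, then lysed with SYBR Green buffer overnight at room temperature; parasite DNA fluorescence was normalized to artemisinin and DMSO controls.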
In the case of `CC[C@]1(O)CC[C@H]2[C@@H]3CCC4=CCCC[C@@H]4[C@H]3CC[C@@]21C`, the Potency entry is “inactive”.

On to `Cc1c(Cl)c(=O)oc2cc(OP(=O)(OCCCl)OCCCl)ccc12`, for which the Potency was 8.91 µM (active).

In the case of `CN1C(=O)CN=C(c2ccccc2)c2cc([N+](=O)[O-])ccc21`, the Potency entry was “inactive”.

For the molecule `CCCCCCCCC(=O)NCc1ccc(O)c(OC)c1`, the Potency entry is “inactive”.

With `c1cc2c(c(N3CCNCC3)c1)OCCO2`, the Potency result is “inactive”.

Consider `COc1ccc(CN2CCNCC2)c(OC)c1OC`, for which the Potency entry was “inactive”.

In the case of `Clc1ccc(CO/N=C(\Cn2ccnc2)c2ccc(Cl)cc2Cl)c(Cl)c1`, the Potency was 6.31 µM (active).

On to `C[C@]12Cc3nonc3C[C@@H]1CC[C@@H]1[C@@H]2CC[C@@]2(C)[C@H]1CC[C@]2(C)O`, for which the Potency entry was “inactive”.

Consider `ClC1=C(Cl)C2(Cl)C(CBr)CC1(Cl)C2(Cl)Cl` (stereo not drawn), for which the Potency result is “inactive”.

Turning to `CN1C[C@@H](NS(=O)(=O)N(C)C)C[C@@H]2c3cccc4c3c(cn4C)C[C@H]21`, the Potency result is “inactive”.

With `CNC(=O)Oc1cccc2ccccc12`, the Potency result was “inactive”.

Take `COC(=O)C1=CCCN(C)C1`: the Potency entry is “inactive”.

Turning to `COc1ccc(C(=O)N2CCCC2=O)cc1`, the Potency entry was “inactive”.

In the case of `Oc1c(Br)cc(Br)cc1Br`, the Potency entry is “inactive”.

Turning to `OC(O)C(Cl)(Cl)Cl`, the Potency result was “inactive”.

For the molecule `C[N+](C)(C)CCOC(=O)C(O)(c1ccccc1)c1ccccc1`, the Potency result is “inactive”.

Take `C[C@]12C=CC(=O)C=C1CC[C@@H]1[C@@H]2CC[C@@]2(C)[C@H]1CC[C@]2(C)O`: the Potency entry is “inactive”.

For `O=C1NCN(c2ccccc2)C12CCN(CCCOc1ccc(F)cc1)CC2`, the Potency entry was “inactive”.

A further assay deals with CP256. The assay is described as above. To be noted: P. falciparum in erythrocytes, SYBR Green DNA, 72 h; series mostly up to 28.7 µM. The essentials: as §1
Consider `O=C(CCCN1CCC(n2c(=O)[nH]c3ccccc32)CC1)c1ccc(F)cc1`, for which the Potency was 3.55 µM (active).

For `Cc1c(Cl)c(=O)oc2cc(OP(=O)(OCCCl)OCCCl)ccc12`, the Potency was 10 µM (active).

Regarding `CN1C(=O)CN=C(c2ccccc2)c2cc([N+](=O)[O-])ccc21`, the Potency entry is “inactive”.

As to `CCCCCCCCC(=O)NCc1ccc(O)c(OC)c1`, the Potency result is “inactive”.

For the molecule `c1cc2c(c(N3CCNCC3)c1)OCCO2`, the Potency entry was “inactive”.

In the case of `C=CCOC(Cn1ccnc1)c1ccc(Cl)cc1Cl` (stereo not drawn), the Potency entry was “inactive”.

For the molecule `COc1ccc(CN2CCNCC2)c(OC)c1OC`, the Potency entry is “inactive”.

In the case of `C[C@]12Cc3nonc3C[C@@H]1CC[C@@H]1[C@@H]2CC[C@@]2(C)[C@H]1CC[C@]2(C)O`, the Potency entry is “inactive”.

Consider `ClC1=C(Cl)C2(Cl)C(CBr)CC1(Cl)C2(Cl)Cl` (stereo not drawn), for which the Potency result was “inactive”.

On to `O=C(NC(=O)c1c(F)cccc1F)Nc1cc(Cl)c(OC(F)(F)C(F)C(F)(F)F)cc1Cl` (stereo not drawn), for which the Potency was 8.91 µM (active).

Regarding `CNC(=O)Oc1cccc2ccccc12`, the Potency result is “inactive”.

As to `COC(=O)C1=CCCN(C)C1`, the Potency result was “inactive”.

For the molecule `COCC(=O)N(c1c(C)cccc1C)C(C)C(=O)OC` (stereo not drawn), the Potency entry was “inactive”.

For `COc1ccc(C(=O)N2CCCC2=O)cc1`, the Potency entry was “inactive”.

For `Oc1c(Br)cc(Br)cc1Br`, the Potency entry was “inactive”.

With `CC(C)(O)C(Cl)(Cl)Cl`, the Potency is 10 µM (active).

Regarding `OC(O)C(Cl)(Cl)Cl`, the Potency result is “inactive”.

For the molecule `C[N+](C)(C)CCOC(=O)C(O)(c1ccccc1)c1ccccc1`, the Potency entry is “inactive”.

Turning to `C[C@]12C=CC(=O)C=C1CC[C@@H]1[C@@H]2CC[C@@]2(C)[C@H]1CC[C@]2(C)O`, the Potency entry was “inactive”.

Regarding `O=C1NCN(c2ccccc2)C12CCN(CCCOc1ccc(F)cc1)CC2`, the Potency result was “inactive”.
